Read-out in experiment [1]: Monokine induced gamma interferon (MIG), CXCL9 (gene 4283)
Put plainly: BSK_KF3CT_MIG: BioMAP Diversity Plus: KF3CT Assay for Monokine induced gamma interferon (MIG) Biomarker Activity (AID 2284248). To be noted: primary human keratinocytes with fibroblasts. In short, it runs like this:
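MIG in dosed human skin co-cultures was measured by ELISA at 24 h, relative to DMSO.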

Read-out in experiment [2]: Collagen I, COL1A1 (gene 1277)
The experiment is described as follows: BSK_hDFCGF_CollagenI: BioMAP Diversity Plus: hDFCGF Assay for Collagen I Biomarker Activity (AID 2284250). To be noted: primary human foreskin fibroblasts. Put shortly:
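ELISA read-out of Collagen I in human dermal foreskin fibroblast cultures, 24 h after dosing. Gain of signal versus DMSO vehicle defines activity.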

Read-out in experiment [3]: Interferon-inducible T-cell alpha chemoattractant (ITAC), CXCL11 (gene 6373)
The experiment is described as follows: BSK_hDFCGF_ITAC: BioMAP Diversity Plus: hDFCGF Assay for Interferon-inducible T-cell alpha chemoattractant (ITAC) Biomarker Activity (AID 2284251). To be noted: primary human foreskin fibroblasts. Put shortly: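 Chemical dosing of primary human foreskin fibroblast cultures preceded ELISA measurement of I-TAC at 24 h. Response was analysed in the positive direction using DMSO as baseline, while parallel SRB staining measured cytotoxicity.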

Read-out in experiment [4]: Plasminogen activator inhibitor-1 (PAI1), SERPINE1 (gene 5054)
Put plainly: BSK_KF3CT_PAI1: BioMAP Diversity Plus: KF3CT Assay for Plasminogen activator inhibitor-1 (PAI1) Biomarker Activity (AID 2284252). As to conditions: primary human keratinocytes with fibroblasts. In short, it runs like this:
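Keratinocyte + dermal fibroblast co-culture (human primary); 24 h post-dose; PAI-1 by ELISA; gain-of-signal fit vs DMSO control.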

Read-out in experiment [5]: Collagen I, COL1A1 (gene 1277)
Put plainly: BSK_MyoF_CollagenI: BioMAP Diversity Plus: MyoF Assay for Collagen I Biomarker Activity (AID 2284238). To be noted: primary human lung fibroblasts. Put shortly:
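Measured by ELISA: Collagen I from human lung fibroblasts 24 h after compound addition, analysed for signal gain with DMSO as baseline; overt toxicity read from SRB staining of parallel cultures at the same time.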

Read-out in experiment [6]: Collagen III, COL3A1 (gene 1281)
The experiment is described as follows: BSK_MyoF_CollagenIII: BioMAP Diversity Plus: MyoF Assay for Collagen III Biomarker Activity (AID 2284239). To be noted: primary human lung fibroblasts. In short, it runs like this:
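Multiplexed cell assay in lung fibroblasts, harvested at 24 h post-dose. Collagen III detected by ELISA, with positive-direction fitting relative to DMSO vehicle.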

Read-out in experiment [7]: Interleukin 17F (IL17F), IL17F (gene 112744)
Put plainly: BSK_BT_xIL17F: BioMAP Diversity Plus: BT Assay for Interleukin 17F (IL17F) Biomarker Activity (AID 2284243). To be noted: primary human B cells with PBMC. Put shortly: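 Luminex readout of IL-17F secretion, 24 h; cells: human B cells with PBMC; positive-direction analysis, DMSO control.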

Read-out in experiment [8]: Interleukin 2 (IL2), IL2 (gene 3558)
The experiment is described as follows: BSK_BT_xIL2: BioMAP Diversity Plus: BT Assay for Interleukin 2 (IL2) Biomarker Activity (AID 2284245). To be noted: primary human B cells with PBMC. In short, it runs like this: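 Readout: supernatant IL-2 via Luminex xMAP after 24 h chemical dosing of a B cell/PBMC primary human co-culture. DMSO serves as negative control and baseline; increases in signal were fitted.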

Read-out in experiment [9]: Basic fibroblast growth factor (bFGF), FGF2 (gene 2247)
The experiment is described as follows: BSK_MyoF_bFGF: BioMAP Diversity Plus: MyoF Assay for Basic fibroblast growth factor (bFGF) Biomarker Activity (AID 2284246). To be noted: primary human lung fibroblasts. In short, it runs like this: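 Primary human lung fibroblast culture, 24 h compound exposure; ELISA read-out of bFGF. Positive-direction fit vs DMSO baseline. Cytotoxicity: SRB stain (0.1% SRB, 10% TCA fixation, 560 nm) in parallel wells.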

Read-out in experiment [10]: Collagen IV, COL4A1 (gene 1282)
Put plainly: BSK_MyoF_CollagenIV: BioMAP Diversity Plus: MyoF Assay for Collagen IV Biomarker Activity (AID 2284247). To be noted: primary human lung fibroblasts. Put shortly:
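ELISA read-out of Collagen IV in lung fibroblast cultures, 24 h post-dosing; gain of signal relative to DMSO vehicle baseline defines activity.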

Read-out in experiment [11]: Vascular cell adhesion molecule 1 (VCAM1), VCAM1 (gene 7412)
Put plainly: BSK_BF4T_VCAM1: BioMAP Diversity Plus: BF4T Assay for Vascular cell adhesion molecule 1 (VCAM1) Biomarker Activity (AID 2284249). As to conditions: primary human bronchial epithelial cells with fibroblasts. Put shortly: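 Cell-surface VCAM-1 quantified by ELISA after 24 h chemical exposure of human bronchial epithelial/dermal fibroblast co-cultures, with SRB staining in parallel wells for cytotoxicity; DMSO baseline, positive-direction fitting.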

Consider 21 compounds from PubChem BioAssay (EPA / NIEHS).

Values joined by “and” are separate entries in the source; they are usually repeats but may differ in a detail not shown here. Equal entries are not always repeated. Where a structure was tested more than once in an assay, its records may differ in their call. Active and inactive are the calls of the source. Rule for the calls: active = hit-call score of the fitted dose curve at least 0.9, where 1 is the maximum; inactive = score below 0.9.

Regarding `CCCO[Si](OCCC)(OCCC)OCCC`, the result in experiment [1], in [2], in [3] and in experiment [4] was inactive.

Consider `C=CC(=O)OCC(CO)(COC(=O)C=C)COC(=O)C=C`, for which the AC50 was 2.35 µM (active) in experiment [5]; 1.25 µM (active) in experiment [6]; 1.15 µM (active) in [7]; 1.27 µM (active) in [8]; 1.62 µM (active) in experiment [9]. Further, in experiment [10], the result was inactive.

Consider `CCCCCCCC1CCCC1=O` (stereo not drawn), for which the AC50 was 32.6 µM (active) in experiment [5] and 32.7 µM (active) in experiment [6]. The outcome in experiment [7], in experiment [8], in experiment [9] and in experiment [10] was inactive.

For the compound `O=C(O)C(F)(F)C(F)(F)C(F)(F)C(F)(F)C(F)(F)C(F)(F)C(F)(F)C(F)F`, the outcome in experiment [5], in experiment [6], in experiment [7], in experiment [8], in [9] and in [10] was inactive. Further, the result in experiment [1], in experiment [11], in experiment [2], in experiment [3] and in [4] was inactive. The AC50 was 2.3 µM (active) in [11] and 12.9 µM (active) in experiment [3].

Consider `CCn1cc(C(=O)O)c(=O)c2ccc(C)nc21`, for which the result in [1], in experiment [2], in experiment [3] and in experiment [4] was inactive.

For `CC(=O)OCC=C(C)CCC=C(C)CCC=C(C)C`, the result in [5], in [6], in experiment [9] and in experiment [10] was inactive. Further, the half-maximal activity concentration (AC50) was 30.3 µM (active) in experiment [7] and 36.4 µM (active) in experiment [8].

On to `CC(=O)c1ccc(C)cc1`, for which the result in experiment [1], in [2], in experiment [3] and in [4] was inactive.

For the compound `CC(C)(CO)CO`, the result in [1], in [2], in experiment [3] and in [4] was inactive.

In the case of `O=C(O)C(F)(F)OC(F)(F)C(F)(F)OC(F)(F)C(F)(F)C(F)(F)C(F)(F)F`, the AC50 in experiment [5] was 30 µM (active) and 31.8 µM (active); in experiment [6], 42.2 µM (active) and 44.1 µM (active); in experiment [10], 43.5 µM (active) and 38.4 µM (active); in experiment [3], 10.9 µM (active) and 17.6 µM (active). For the same compound, the outcome in experiment [7], in experiment [8], in experiment [9], in experiment [1], in [11] and in [2] was inactive. Besides, in experiment [4], the outcome was inactive.

On to `CC(=O)CCC=C(C)CCC=C(C)C`, for which the outcome in [6], in [7], in experiment [8], in experiment [9] and in experiment [10] was inactive.

Take `c1ccc(OCCOc2ccccc2)cc1`: the outcome in experiment [1], in experiment [2], in experiment [3] and in experiment [4] was inactive.

`CCCCCCCCCC(=O)OCC`: the outcome in [5], in experiment [6], in experiment [7], in [8], in experiment [9] and in experiment [10] was inactive.

As to `CC(C)(C)c1cccc(O)c1`, the result in experiment [5], in [6], in experiment [7], in experiment [8], in experiment [9] and in [10] was inactive.

Regarding `CCC(=O)OCC=Cc1ccccc1`, the outcome in experiment [5], in experiment [6], in [7], in experiment [8], in [9] and in [10] was inactive.

As for `O=S(=O)(O)C(F)(F)C(F)(F)OC(F)(F)C(F)(F)F`, the outcome in [5], in experiment [6], in [7], in experiment [8], in [9] and in experiment [10] was inactive. The result in [1], in experiment [11], in [2], in [3] and in [4] was inactive.

As for `CC(C)CCCC(C)(C)O`, the outcome in [1], in [2], in [3] and in experiment [4] was inactive.

`C=C(F)C(=O)OC(C(F)(F)F)C(F)(F)F`: the result in [5], in [6], in experiment [7], in experiment [8], in [9] and in [10] was inactive. In addition, the result in experiment [1], in [11], in experiment [2], in experiment [3] and in [4] was inactive.

Consider `Nc1ccc(N)c([N+](=O)[O-])c1`, for which the outcome in experiment [5], in [6], in experiment [7], in experiment [8], in experiment [9] and in experiment [10] was inactive.

Consider `CCCCN(CCO)CCO`, for which the result in experiment [1], in experiment [2], in [3] and in [4] was inactive.

In the case of `CCOC(=O)CCCCCCCCC(=O)OCC`, the result in [5], in [6], in experiment [7], in [8], in [9] and in experiment [10] was inactive.

On to `CCCCCCCCCCCCS`, for which the values for the AC50 in [5], in experiment [6] and in experiment [9] were 20 µM (active), 27.9 µM (active) and 29 µM (active), respectively. The outcome in experiment [7], in [8] and in experiment [10] was inactive.
